High-throughput results: PubChem, The Scripps Research Institute Molecular Screening Center
Sampled rows, rich in hits. Any-hit rate of the full collection: about 2.3%.
M1 ag: human M1 muscarinic receptor agonism | 360,000 compounds, 0.33% hits | CHO-K1 hM1, Fluo-8 calcium fluorescence, agonist mode; 0% DMSO, 100% acetylcholine EC100 | P11229 | activation, % at 3 µM;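 active means activation above the run's mean compound activation plus 3 SD, cut at about 16% in these data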;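 further: peak over basal fluorescence ratio within a 140 s kinetic read after compound addition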
Target sequence (P11229 whole entry, looked up): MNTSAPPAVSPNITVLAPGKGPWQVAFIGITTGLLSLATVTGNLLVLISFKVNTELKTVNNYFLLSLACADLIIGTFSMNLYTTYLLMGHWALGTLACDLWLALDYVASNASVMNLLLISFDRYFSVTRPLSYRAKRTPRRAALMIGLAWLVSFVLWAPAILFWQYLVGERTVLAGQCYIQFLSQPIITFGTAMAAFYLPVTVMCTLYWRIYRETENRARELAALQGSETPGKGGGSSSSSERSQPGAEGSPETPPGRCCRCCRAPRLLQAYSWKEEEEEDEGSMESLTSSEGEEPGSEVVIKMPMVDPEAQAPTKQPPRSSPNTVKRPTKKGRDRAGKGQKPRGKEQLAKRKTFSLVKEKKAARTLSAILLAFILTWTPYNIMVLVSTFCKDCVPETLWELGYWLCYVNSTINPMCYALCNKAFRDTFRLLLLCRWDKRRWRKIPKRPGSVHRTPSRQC
M1 PAM: human CHRM1 positive allosteric modulation | P11229 | CHO-K1 hM1, Fluo-8 calcium fluorescence, ACh EC20; 0% = ACh EC20, 100% = maximal ACh | activation, % at 3 µM | 360,000 compounds, 0.088% hits | AID 588819; in the data active means activation above about 19%, passing the limit was not always enough
CHO-K1 Ca antag: counter-screen for M1 antagonists: effect in parental CHO-K1 cells; ATP-induced calcium, Fluo-8 fluorescence; inhibition, % at 3 µM; 360,000 compounds, 0.6% hits; AID 602250;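 active means inhibition above a per-plate cutoff, the plate's mean sample inhibition plus 3 SD, cut at about 24% in these data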
CHO-K1 Ca ag: M1 agonist counterscreen hit in parental CHO-K1 cells | activation, % at 3 µM | Fluo-8 calcium fluorescence; scaled to maximal ATP response, vehicle zero | AID 602248 | 360,000 compounds, 0.48% hits; in the data active means activation above about 15%;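 further: untransfected CHO-K1 host cells lacking M1 receptor as counterscreen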
CHO-K1 Ca PAM: counter-screen for M1 PAMs: effect in parental CHO-K1 cells | ATP EC20, Fluo-8 calcium fluorescence; 0% at ATP EC20, 100% at ATP max | activation, % at 3 µM | 360,000 compounds, 0.02% hits | AID 602247;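 active means activation above the run cutoff, the mean activation of all test compounds plus 3 SD, cut at about 40% in these data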;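 further: peak over basal fluorescence ratio in a 140 s read after ATP addition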
CHRM1 antagonist: blocks human M1 muscarinic receptor; 360,000 compounds, 1.3% hits; inhibition, % at 3 µM; CHO-K1 hM1, Fluo-8 calcium fluorescence, ACh EC80 antagonist; P11229;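 active means percent inhibition above its own plate's cutoff, namely the mean of that plate's compound wells plus 3 SD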;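 further: peak over basal fluorescence ratio during 140 s after agonist addition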
Numbers stand for hits; i = inactive; nt = no result given.

SMILES	M1 ag	M1 PAM	CHO-K1 Ca antag	CHO-K1 Ca ag	CHO-K1 Ca PAM	CHRM1 antagonist
O=C1NCN(c2ccccc2)C12CCN(C(c1ccnc3ccccc13)c1nnnn1C1CCCC1)CC2 (stereo not given)	i	i	i	i	i	i
C=CC12CN(C)C3C4COC(CC41)C1(C(=O)Nc4ccccc41)C32 (stereo not given)	i	i	i	i	i	i
OCc1cnc[nH]1	i	i	36.2	i	i	i
NCc1cc(=O)[nH]o1	i	i	i	i	i	i
CNC(=O)Oc1cccc(-c2cn3cc(Cl)ccc3n2)c1	i	27.2	i	i	i	i
COc1ccc(-n2nnnc2C(CCSC)N2CCC3(CC2)C(=O)NCN3c2ccccc2)cc1 (stereo not given)	i	i	i	i	i	i
CSc1ccc(C(=O)C2CCCN(Cc3cccnc3)C2)cc1 (stereo not given)	i	i	i	i	i	34
Cc1ccc(C2CC3CCC(C2)N3Cc2ccccc2F)cc1 (stereo not given)	i	i	i	i	i	i
O=[N+]([O-])c1ccc(N2CCCNCC2)c2ncccc12	i	i	i	i	i	82.0
COc1cccc(C(c2nnnn2-c2ccc3c(c2)OCCO3)N2CCC(n3c(=O)[nH]c4ccccc43)CC2)c1OC (stereo not given)	20	i	i	i	i	i
CCOC(=O)[C@]12Cc3cc(OC)ccc3[C@H]1N(C(C)C)C(=O)c1cc(OC)ccc12	nt	nt	i	i	i	nt
O=[N+]([O-])c1ccc(N2CCCCCC2)c2nonc12	145.4	i	52.8	161.8	i	53.2
CCCCCSc1cc(OC)c(CCN(C)C)cc1OC	i	i	i	i	i	49.2
CCCC[N+]12CCC(CC1)C(C(O)(c1ccccc1)c1ccccc1)C2 (stereo not given)	i	i	i	i	i	i
CSCCC(c1nnnn1C1CCCCC1)N1CCC(n2c(=O)[nH]c3ccccc32)CC1 (stereo not given)	i	i	i	i	i	33.7
Cc1ccc(-c2cc(-c3ccccc3)cc(-c3ccccc3)[n+]2-c2ccc(C(=O)O)cc2)cc1	i	i	i	i	i	i
CCOC(=O)[C@]12Cc3ccc(C)cc3[C@H]1N(C1CCCCC1)C(=O)c1cc(OC)ccc12	nt	nt	i	i	i	nt
CCOc1cc2c(cc1OCC)-n1cccc1C(c1ccc(OC)cc1)NC2 (stereo not given)	i	i	i	18	i	i
O=C(Nc1cc(Cl)cc(Cl)c1)N1Cc2ccccc2-n2nncc2C1	i	i	i	i	i	i
Cc1[nH]c2ccccc2c1CCCNC1CCCCC1	i	i	i	i	i	i
c1ccc2nc(N3CCNCC3)ccc2c1	i	i	i	i	i	i
O=C(O)c1ccc(-[n+]2c(-c3ccccc3)cc(-c3ccccc3)cc2-c2ccccc2)cc1	i	i	i	i	i	i
O=C(O)C1CN2CCC1CC2 (stereo not given)	25	i	i	i	i	i
O=C(Cn1c(=S)[nH]c2ccccc2c1=O)N1CCC2(CC1)OCCO2	i	i	i	i	i	i
O=c1[nH]c2ccccc2n1C1CCN(C(c2cccs2)c2nnnn2-c2ccc3c(c2)OCCO3)CC1 (stereo not given)	i	i	i	i	42	i
SMILES	M1 ag	M1 PAM	CHO-K1 Ca antag	CHO-K1 Ca ag	CHO-K1 Ca PAM	CHRM1 antagonist
CC1C2Cc3ccc(O)cc3[C@]1(C)CCN2CCc1ccccc1 (stereo not given in full)	i	i	i	i	i	i
CN(C)C(CNC(=O)Cc1c(Cl)cccc1Cl)c1ccccc1 (stereo not given)	i	i	i	i	i	96
Cc1nc2ccccn2c1P(=S)(c1ccccc1)c1ccccc1	i	i	i	i	i	i
Cc1ccc(-c2cc(-c3ccc(C)cc3)[n+](-c3ccc(C(=O)[O-])cc3)c(-c3ccc(C)cc3)c2)cc1	i	i	i	i	i	i
Cc1ccc(-c2cc(-c3ccc(C)cc3)[n+](-c3ccccc3)c(-c3ccc(C)cc3)c2)cc1	i	i	i	17	i	51
CC(=O)N(C)C1=Nc2ccc(Cl)cc2C(c2ccccc2)=[N+]([O-])C1	i	i	i	i	i	i
Cc1ccc(C[n+]2c(-c3ccc(C)cc3)cc(-c3ccc(C)cc3)cc2-c2ccc(C)cc2)cc1	i	i	i	i	i	32.8
